# Data taken from PubChem BioAssay (NCATS).
# Results filed as inconclusive are left out. Calls of active or inactive are those of the source. Calls come from the whole dose curve; as a rule, active = well fitted inhibition curve with a large enough effect; inconclusive = small, poorly fitted or top-dose-only effect; inactive = flat fitted curve, though single readings scatter.
# Test system: HaCat
# Assay: Cytotoxic Profiling of Annotated Libraries Using Quantitative High-Throughput Screening (AID 1296008); note: nearly all actives have a fitted effect of over 60% in size
# Settings: Five cell lines viability, CellTiter-Glo ATP luminescence, 48-72 h; max response: active compounds read low
# Summary of the method: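 Cells exposed to compounds for 48 or 72 hr at 37 degrees Celsius. Viability read as ATP-coupled luminescence with CellTiter-Glo after 10 min at room temperature.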
row,SMILES,outcome
1,CC(=O)OCC(=O)O[C@@H]1[C@H]2[C@@H](OC(=O)c3ccccc3)[C@@H](C)C[C@]2(O)[C@H](OC(C)=O)C2(C)[C@H]3CC(C)(C)C(=O)[C@@H]3CC1(OC(C)=O)[C@@H]2OC(C)=O (some centres undefined),inactive
2,CC1(O)CCC2C(C(=O)O)=COC(OC3OC(CO)C(O)C(O)C3OC(=O)/C=C/c3ccc(O)cc3)C21 (centres undefined),inactive
3,CC(=O)NC(CCC(=O)O)C(=O)NCCc1ccc(O)cc1 (centres undefined),inactive
4,COC(=O)C1C(c2ccc(O)cc2)C(C(=O)OC)C1c1ccc(O)cc1 (centres undefined),inactive
5,C=C(C)C(=O)O[C@H]1C[C@@](C)(OC(C)=O)[C@@]2(O)CC[C@@](C)(O)[C@H](OC(C)=O)[C@@]23OC(=O)C(COC)=C13,inactive
6,CC1(C)CC(=O)N(CCCCN2CCN(c3ncccn3)CC2)C(=O)C1,inactive
7,COc1ccc2c(c1)OC[C@]1(O)c3cc4c(cc3O[C@H]21)OCO4,inactive
8,CC(CCC1(O)OC2CC3C4CCC5CC(O[C@@H]6O[C@H](CO)[C@@H](O)[C@H](O)[C@H]6O[C@@H]6OC[C@@H](O)[C@H](O)[C@H]6O)C(O)CC5(C)C4CCC3(C)C2C1C)CO[C@@H]1O[C@H](CO)[C@@H](O)[C@H](O)[C@H]1O (some centres undefined),inactive
9,COc1cc(CCc2ccccc2)c(C(=O)O)c2c1CC(C(C)(C)O)O2 (centres undefined),inactive
10,CCCC1=CC2=C(CO1)C(=O)C(C)(OC(=O)c1c(C)cc(OC)cc1O)C(O)C2 (centres undefined),inactive
11,C[C@@H]1O[C@@H](O[C@@H]2[C@@H](O)[C@H](O[C@@H]3[C@@H](O)[C@@H](O)[C@H](O[C@H]4[C@H](OC(=O)[C@]56CCC(C)(C)C[C@H]5C5=CCC7[C@@]8(C)C[C@H](O)[C@H](O[C@@H]9O[C@@H](C)[C@H](O)[C@@H](O)[C@H]9O)[C@@](C)(CO)C8CC[C@@]7(C)[C@]5(C)C[C@H]6O)O[C@H](C)[C@H](O)[C@@H]4O)O[C@H]3C)OC[C@H]2O)[C@H](O)[C@H](O)[C@H]1O (some centres undefined),inactive
12,CCS(=O)(=O)N1CCC([C@@H](C)n2c(C)c(C(=O)NCc3c(OC)cc(C)[nH]c3=O)c3ccccc32)CC1,inactive
13,C/C=C1\[C@H](O[C@@H]2O[C@H](CO)[C@@H](O)[C@H](O)[C@H]2O)OC=C(C(=O)OC)[C@H]1CC(=O)OC,inactive
14,O=C(O[C@H]1[C@@H]2C[C@@H]3OC[C@@](O)([C@H]2[C@H](O[C@@H]2O[C@H](CO)[C@@H](O)[C@H](O)[C@H]2O)O3)[C@@H]1O)c1ccccc1,inactive
15,CC1CCC2C(C)(C)C(O)CCC2(C)C12Cc1c(O)cc3c(c1O2)C(N)=NC3 (centres undefined),inactive
16,C=CC(C)(C)O[C@@H]1O[C@H](CO[C@@H]2OC[C@](O)(CO)[C@H]2O)[C@@H](O)[C@H](O)[C@H]1O,inactive
17,CCCC(N[C@@H](C)C(=O)N1[C@H](C(=O)O)C[C@@H]2CCCC[C@@H]21)C(=O)OCC (some centres undefined),inactive
18,O=C(O)c1ccc(CCCc2ccc(OCCc3ccc(F)cc3)cc2)o1,inactive
19,Cc1[nH]cnc1C1CCN(c2nc3cccc4c3n2CCC4=O)CC1,inactive
20,C[C@@H]1O[C@@H](O[C@@H]2[C@@H](O)[C@H](O[C@@H]3[C@@H](O)[C@@H](O)[C@H](O[C@H]4[C@H](OC(=O)[C@]56CCC(C)(C)C[C@H]5C5=CCC7[C@@]8(C)C[C@H](O)[C@H](O[C@@H]9O[C@H](C(=O)O)[C@@H](O)[C@H](O)[C@H]9O)[C@@](C)(CO)C8[C@H](O)C[C@@]7(C)[C@]5(C)CC6)OC[C@H](O)[C@@H]4O)O[C@H]3C)OC[C@H]2O)[C@H](O)[C@H](O)[C@H]1O (some centres undefined),inactive
21,CC1(C)CC2C(O)C3=C(CC(C)(O)C2C1)C(=O)OC3O (centres undefined),inactive
22,CC(C)=CC/C=C(/C)[C@H]1CC[C@]2(C)[C@@H]1[C@H](O)CC1[C@@]3(C)CC[C@H](O)C(C)(C)[C@@H]3[C@@H](O[C@@H]3O[C@H](CO)[C@@H](O)[C@H](O)[C@H]3O[C@@H]3O[C@@H](C)[C@H](O)[C@@H](O)[C@H]3O)C[C@]12C (some centres undefined),inactive
23,O=C(/C=C/c1ccc(O)cc1)OCC1=C[C@@H](O)[C@@H]2C=CO[C@@H](O[C@@H]3O[C@H](CO)[C@@H](O)[C@H](O)[C@H]3O)[C@H]12,inactive
24,O=C(O[C@H]1[C@@H]2C=CO[C@@H](O[C@@H]3O[C@H](CO)[C@@H](O)[C@H](O)[C@H]3O)[C@@H]2[C@@]2(CO)O[C@@H]12)c1ccc(O)c(O)c1,inactive
